Consider 32 compounds from PubChem BioAssay (NCI).

Each structure is given as a SMILES string. About 83,000 compounds went through this panel and 20% of them were active in at least one assay; those are over-represented in the sample as a whole.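 Testing used 96-well plates and a 48-hour single-concentration exposure. Example: -40 means 40% of the starting cells died.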 Calls of active or inactive are those of the source. How the source made its calls: active means growth percent below 10; inactive means the rest.

One test has as its system HCT-116 colon. As to the kind of experiment: NCI-60 one-dose screen, 48 h (100 = growth as untreated, 0 = no growth, -100 = all killed). The following applies: 10 µM unless noted.
In the case of `CCc1cc(O)ccc1Nc1cc(-c2ccc(-n3cccn3)cc2)[nH]n1`, the growth was 39% (inactive).

For `C#C[C@]1(O)CC[C@H]2[C@@H]3CC=C4c5sc(N(C)c6ccccc6)nc5CC[C@]4(C)[C@H]3CC[C@@]21C`, the growth was 48.4% (inactive).

For the compound `COc1cc(C(C)=C(c2ccc(OCCN(C)C)cc2)c2ccc(OCCN(C)C)cc2)ccc1F`, the growth is 107% (inactive).

Turning to `C#CCN(C)CCCOc1ccc(NCc2ccc(C(=O)NO)cc2)cc1Cl`, the growth was 10.7% (inactive).

In the case of `CSc1ccc(C(=NNS(=O)(=O)c2ccc(C)cc2)c2ccc(Cl)cc2)cc1`, the growth is 98.2% (inactive).

`Clc1ccc2[nH]cc(-c3nn4cc(-c5cccnc5)nc4s3)c2c1`: the growth was 99.8% (inactive).

Take `COc1ccc(/C=N/NC(=O)CSc2nc(-c3cnccn3)cc(-c3cccs3)c2C#N)cc1OC`: the growth is 55.4% (inactive).

With `N#Cc1cnc2ccc(-c3cnc4n[nH]nc4c3)cc2c1N1CCc2cc(F)c(Cl)cc21`, the growth is 23.7% (inactive).

The subject of the next test is HCC-2998 colon. The description is as above. To be noted: 10 µM unless noted.
As to `CCOC(=O)c1cnc2c(-c3ccc(Cl)c(Cl)c3)cnn2c1`, the growth is 85% (inactive).

For `CCCc1[nH]c(-c2cc(N)ccc2Cl)c2c1C(=O)CCCC2`, the growth was 101% (inactive).

As to `O=C(Nc1ccc(N=Cc2c(O)[nH]c3ccccc23)cc1)Nc1ccc(S(=O)(=O)Nc2ncccn2)cc1`, the growth is 109% (inactive).

As to `Cc1ccc(NC(=O)Nc2nc3ccc([N+](=O)[O-])cc3s2)cc1`, the growth is 6.19% (active).

Consider `COc1ccc(C2C(C#N)=C(/N=C/c3ccc(Cl)cc3)Oc3c2sc2c(C)cccc32)cc1` (configuration not stated), for which the growth is 16.7% (inactive).

For `Cc1ccc2c(n1)C(=O)C(Cl)=C(Nc1ccc(C(F)(F)F)cc1)C2=O`, the growth is 97.9% (inactive).

`Brc1cc(-c2cc(-c3ccc4c(c3)OCCO4)[nH]n2)cs1`: the growth was 62.1% (inactive).

For the compound `CN(C)c1cccc2c(S(=O)(=O)Nc3cccc(-c4csc(NC(=O)CCCCCN5CCN(CCO)CC5)n4)c3)cccc12`, the growth is 90.3% (inactive).

As for `CC1=C(C)C(=O)C(Nc2cccc(C(=O)OC(C)(C)C)c2)=CC1=O`, the growth was 103% (inactive).

As to `C=C(C)[C@@H]1CC[C@]2(C(=O)O)CC[C@]3(C)[C@H](CC[C@@H]4[C@@]5(C)C/C(=C/c6ccccn6)C(=O)C(C)(C)[C@@H]5CC[C@]43C)[C@@H]12`, the growth is 31.3% (inactive).

For the compound `Nc1ccc(Nc2ncnc3sc4c(c23)CCN(Cc2ccccc2)C4)cc1`, the growth was 105% (inactive).

On to `Cc1ccsc1[C@H]1c2[nH]c3ccccc3c2C[C@H]2C(=O)N(CCCCCCC(=O)NO)CC(=O)N12`, for which the growth was 88.1% (inactive).

For the compound `C=C(C)[C@@H]1CC[C@]2(COCCCNCCCN)CC[C@]3(C)[C@H](CC[C@@H]4[C@@]5(C)CC[C@H](O)C(C)(C)[C@@H]5CC[C@]43C)[C@@H]12`, the growth is -71.5% (active).

Turning to `C#C[C@]1(O)CC[C@H]2[C@@H]3CC=C4c5sc(NCc6ccccc6)nc5CC[C@]4(C)[C@H]3CC[C@@]21C`, the growth is 78.1% (inactive).

In the case of `Clc1ccc(CSc2nnc(-c3ccc(Cl)cc3)n2-c2ccccc2)cc1`, the growth was 95.8% (inactive).

On to `Cc1ccc(C(=O)CSc2nc3ccccc3c(=O)n2C)cc1`, for which the growth is 113% (inactive).

Take `CCn1c2ccc(/C=N/N(C)S(=O)(=O)CCN(C)C)cc2c2cc(/C=N/N(C)S(=O)(=O)CCN(C)C)ccc21`: the growth was 63.4% (inactive).

For `CN1CCN(c2ccc(Nc3nc(NCCCNS(=O)(=O)c4ccc(Cl)cc4)c4sccc4n3)cc2)CC1`, the growth was 20% (inactive).

As to `CCCCCCCCCCCC(=O)NC(C)(C)C(=O)N1CCCC1C(=O)NC(C)(C)C(=O)NC(C)(C)C(=O)N1CCCC1C(=O)NC(C)(C)C(=O)NC(C)(C)C(=O)N1CCCC1C(=O)NC(C)C(=O)NCCC(=O)NC(C)C(=O)NC(C)(C)C(=O)NC(C)(C)C(=O)NC(C)(C)C(=O)NCCC(=O)NC(C)(C)C(=O)NC(C)(C)C(=O)NC(C)(C)C(=O)NC(C)C(=O)NCCC(=O)O` (configuration not stated), the growth was -92.4% (active).

With `O=C(CCCCCCN1CC(=O)N2[C@@H](c3ccc(Cl)s3)c3[nH]c4ccccc4c3C[C@H]2C1=O)NO`, the growth was 37.6% (inactive).

`Clc1cccc(/C=N/Nc2nc(N/N=C/c3cccc(Cl)c3)nc(N3CCCCC3)n2)c1`: the growth is 108% (inactive).

As to `COc1ccc(Cn2cc(C#N)c(N)c2C(C)=O)cc1`, the growth was 107% (inactive).

For the compound `C#Cc1nc(/C=C\CCCCCCC(=O)NO)cs1`, the growth is 98.8% (inactive).

Take `CC1(C)CC[C@]2(C(=O)O)CC[C@]3(C)C(=CC[C@@H]4[C@@]5(C)CC[C@H](NOCCCN)C(C)(C)[C@@H]5CC[C@]43C)[C@@H]2C1`: the growth was 76.3% (inactive).
